The text below walks through data of PubChem BioAssay (NCI).

Experiment [1] can be described thus: NCI Yeast Anticancer Drug Screen. Data for the rad50 strain (AID 155).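 Note: 0% = growth of vehicle-only cultures of the same strain.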 Particulars: S. cerevisiae rad50 strain growth inhibition, active compounds read high. The procedure, abridged:
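DNA repair mutant yeast, compound exposure, growth read-out; inhibition is taken relative to vehicle.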

Experiment [2] is described as follows: NCI Yeast Anticancer Drug Screen. Data for the mec2-1 strain (AID 157). The conditions noted are these: S. cerevisiae mec2-1 strain, active compounds read high. Put shortly: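 Compounds were applied to mec2-1 yeast cells. Their growth was then compared with that of vehicle-treated cultures to give growth inhibition.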
Experiment [3] can be described thus: NCI Yeast Anticancer Drug Screen. Data for the sgs1 mgt1 strain (AID 161).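 Note: 0% = growth of cultures given vehicle only.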 Particulars: S. cerevisiae sgs1 mgt1 strain, active compounds read high. The procedure, abridged:
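Percent growth inhibition was derived by comparing compound-exposed mutant yeast with vehicle-exposed cultures. The strain carries alterations in DNA damage repair.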

Experiment [4] is described as follows: NCI Yeast Anticancer Drug Screen. Data for the cln2 rad14 strain (AID 165).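 Note: 0% = growth equal to vehicle treated cultures.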 Particulars: S. cerevisiae cln2 rad14 strain, active compounds read high. Put shortly: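 Strain: cln2 rad14 yeast, altered in cell cycle control and DNA damage repair. Read-out: growth inhibition vs vehicle.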
The nature of experiment [5]: NCI Yeast Anticancer Drug Screen. Data for the bub3 strain (AID 167). The conditions noted are these: S. cerevisiae bub3 mutant strain, active compounds read high. The procedure, abridged:
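In this screen, a yeast mutant lacking normal mitotic checkpoint function is challenged with compound. Relative growth versus vehicle gives the inhibition value.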

The nature of experiment [6]: NCI Yeast Anticancer Drug Screen. Data for the mlh1 rad18 strain (AID 175). Particulars: S. cerevisiae mlh1 rad18 strain growth inhibition, active compounds read high. The procedure, abridged:
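A repair-deficient yeast strain is exposed to test compound, and growth is scored relative to vehicle-treated controls.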

[7] abbreviates: at 5.0 µM (retest, dose inferred, filed as 0.5).
[8] abbreviates: at 50.0 µM (retest, dose inferred, filed as 5.0).

SMILES strings stand for the structures. This is part of a sample that, as a whole, favours compounds with a hit. Of some 79,000 tested, about 15% had one in any assay. Values without a mark were called inactive. The source made the active and inactive calls. Cut-off read from the data, not from the text of the source: active = growth inhibition above about 70%; inactive = the rest.

`CCCCCCCCNc1ncnc2c1cnn2C`: the growth inhibition was -2% in experiment [1] (setting [7]); 69% in experiment [1] (setting [8]); 48.6% in experiment [1] (at 50.0 µM); 4% in experiment [2] (setting [7]); 83% (active) in experiment [2] (setting [8]); 43% in experiment [2] (at 50.0 µM). The growth inhibition in experiment [3] (setting [7]) was -2%; in experiment [3] (setting [8]), 85% (active); in experiment [3] (at 50.0 µM), 54.8%; in experiment [4] (setting [7]) it was -9%; in experiment [4] (setting [8]), 61%; in experiment [4] (at 50.0 µM) it was 98.8% (active). Also, the growth inhibition in experiment [5] (setting [7]) was 1%; in experiment [5] (setting [8]), 87% (active); in experiment [5] (at 50.0 µM), 97.8% (active); in experiment [6] (setting [7]), 18%; in experiment [6] (setting [8]) it was 86% (active); in experiment [6] (at 50.0 µM), 49.9%.
Turning to `O=S(=O)(CCNCCCCC1CCCCC1)SCCNCCCCC1CCCCC1`, the growth inhibition in experiment [1] (setting [7]) is 48%; in experiment [1] (setting [8]) it was 99% (active); in experiment [1] (at 50.0 µM), 68.3%; in experiment [2] (setting [7]) it was 3%; in experiment [2] (setting [8]), 99% (active); in experiment [2] (at 50.0 µM), 49.1%. For the same compound, the growth inhibition in experiment [3] (setting [7]) was 70% (active); in experiment [3] (setting [8]), 99% (active); in experiment [3] (at 50.0 µM), 55.1%; in experiment [4] (setting [7]), 10%; in experiment [4] (setting [8]), 99% (active); in experiment [4] (at 50.0 µM) it was 56.5%. For the same compound, the growth inhibition in experiment [5] (setting [7]) is 16%; in experiment [5] (setting [8]), 99% (active); in experiment [5] (at 50.0 µM), 98.8% (active); in experiment [6] (setting [7]), 38%; in experiment [6] (setting [8]) it was 99% (active); in experiment [6] (at 50.0 µM), 47%.
For the compound `CC(=O)/C(=C\c1ccco1)C(=O)Nc1ccccc1`, the growth inhibition in experiment [1] (setting [7]) was 2%; in experiment [1] (setting [8]), 23%; in experiment [1] (at 50.0 µM), 73.1% (active); in experiment [2] (setting [7]) it was 0%; in experiment [2] (setting [8]), 21%; in experiment [2] (at 50.0 µM), 48.2%. The growth inhibition in experiment [3] (setting [7]) was 13%; in experiment [3] (setting [8]) it was 26%; in experiment [3] (at 50.0 µM), 80.2% (active); in experiment [4] (setting [7]), 6%; in experiment [4] (setting [8]), 23%; in experiment [4] (at 50.0 µM), 92.4% (active). The growth inhibition is -4% in experiment [5] (setting [7]); 58% in experiment [5] (setting [8]); 91.2% (active) in experiment [5] (at 50.0 µM); 6% in experiment [6] (setting [7]); 37% in experiment [6] (setting [8]); 94.7% (active) in experiment [6] (at 50.0 µM).
Turning to `CS(C)=O.[Cl-].[Cl-].[NH-]CC(O)CN(Cc1ccccc1)CC(O)CN.[Pt]` (stereo not given), the growth inhibition in experiment [1] (setting [7]) was -15%; in experiment [1] (setting [8]), 4%; in experiment [1] (at 50.0 µM), 31.9%; in experiment [2] (setting [7]) it was 18%; in experiment [2] (setting [8]), 20%; in experiment [2] (at 50.0 µM), 1%. Further, the growth inhibition in experiment [3] (setting [7]) is 2%; in experiment [3] (setting [8]) it was 18%; in experiment [3] (at 50.0 µM), 17.7%; in experiment [4] (setting [7]) it was 39%; in experiment [4] (setting [8]), 14%; in experiment [4] (at 50.0 µM) it was -6.25%. Besides, the growth inhibition in experiment [5] (setting [7]) was -19%; in experiment [5] (setting [8]) it was -11%; in experiment [5] (at 50.0 µM), -5.7%; in experiment [6] (setting [7]) it was -13%; in experiment [6] (setting [8]), -4%; in experiment [6] (at 50.0 µM), 7.75%.
As to `O=C(OC1CC2CC1C1CC=CC21)c1ccccc1` (stereo not given), the growth inhibition in experiment [1] (setting [7]) was -3%; in experiment [1] (setting [8]), -3%; in experiment [1] (at 50.0 µM) it was -5.55%; in experiment [2] (setting [7]) it was -6%; in experiment [2] (setting [8]), 2%; in experiment [2] (at 50.0 µM), 10.9%. Also, the growth inhibition in experiment [3] (setting [7]) was -8%; in experiment [3] (setting [8]), 1%; in experiment [3] (at 50.0 µM) it was -3.8%; in experiment [4] (setting [7]), -5%; in experiment [4] (setting [8]), -24%; in experiment [4] (at 50.0 µM) it was -4.4%. Further, the growth inhibition in experiment [5] (setting [7]) was 46%; in experiment [5] (setting [8]), 68%; in experiment [5] (at 50.0 µM), 21.9%; in experiment [6] (setting [7]) it was -5%; in experiment [6] (setting [8]), -3%; in experiment [6] (at 50.0 µM), -3.95%.
`Clc1ccc2nc3c(c(N4CCCCC4)c2c1)CCCC3`: the growth inhibition was 7% in experiment [1] (setting [7]); 99% (active) in experiment [1] (setting [8]); 98.8% (active) in experiment [1] (at 50.0 µM); 4% in experiment [2] (setting [7]); 99% (active) in experiment [2] (setting [8]); 99.2% (active) in experiment [2] (at 50.0 µM). The growth inhibition in experiment [3] (setting [7]) was 13%; in experiment [3] (setting [8]) it was 99% (active); in experiment [3] (at 50.0 µM) it was 99.4% (active); in experiment [4] (setting [7]), 2%; in experiment [4] (setting [8]), 99% (active); in experiment [4] (at 50.0 µM) it was 99.2% (active). Moreover, the growth inhibition in experiment [5] (setting [7]) was 0%; in experiment [5] (setting [8]) it was 99% (active); in experiment [5] (at 50.0 µM), 97% (active); in experiment [6] (setting [7]) it was 11%; in experiment [6] (setting [8]) it was 98% (active); in experiment [6] (at 50.0 µM), 99.2% (active).
`CN(C)C(=S)/N=c1\ssc(=S)n1C`: the growth inhibition is 2% in experiment [1] (setting [7]); 0% in experiment [1] (setting [8]); 86.7% (active) in experiment [1] (at 50.0 µM); 2% in experiment [2] (setting [7]); 4% in experiment [2] (setting [8]); 27.4% in experiment [2] (at 50.0 µM). For the same compound, the growth inhibition is 2% in experiment [3] (setting [7]); -1% in experiment [3] (setting [8]); 90.7% (active) in experiment [3] (at 50.0 µM); 1% in experiment [4] (setting [7]); 4% in experiment [4] (setting [8]); 72.1% (active) in experiment [4] (at 50.0 µM). The growth inhibition was -1% in experiment [5] (setting [7]); -1% in experiment [5] (setting [8]); 87.8% (active) in experiment [5] (at 50.0 µM); 0% in experiment [6] (setting [7]); 6% in experiment [6] (setting [8]); 84.8% (active) in experiment [6] (at 50.0 µM).
As for `Cc1[nH]nc(-c2cccnc2)c1N=NN1CCOCC1`, the growth inhibition in experiment [1] (setting [7]) is -4%; in experiment [1] (setting [8]), 70% (active); in experiment [1] (at 50.0 µM), 64%; in experiment [2] (setting [7]), 7%; in experiment [2] (setting [8]), 79% (active); in experiment [2] (at 50.0 µM) it was 97.5% (active). Also, the growth inhibition in experiment [3] (setting [7]) is -5%; in experiment [3] (setting [8]), 98% (active); in experiment [3] (at 50.0 µM) it was 96% (active); in experiment [4] (setting [7]), -2%; in experiment [4] (setting [8]) it was 80% (active); in experiment [4] (at 50.0 µM), 58.5%. Further, the growth inhibition is -3% in experiment [5] (setting [7]); 99% (active) in experiment [5] (setting [8]); 5.35% in experiment [5] (at 50.0 µM); -3% in experiment [6] (setting [7]); 77% (active) in experiment [6] (setting [8]); 98% (active) in experiment [6] (at 50.0 µM).
`CC(C)(c1ccc(OC#N)cc1)c1ccc(OC#N)cc1`: the growth inhibition in experiment [1] (setting [7]) is 21%; in experiment [1] (setting [8]), 78% (active); in experiment [1] (at 50.0 µM), 66%; in experiment [2] (setting [7]), -23%; in experiment [2] (setting [8]), 87% (active); in experiment [2] (at 50.0 µM), 53.4%. In addition, the growth inhibition in experiment [3] (setting [7]) is 4%; in experiment [3] (setting [8]) it was 40%; in experiment [3] (at 50.0 µM), 79.5% (active); in experiment [4] (setting [7]), 23%; in experiment [4] (setting [8]), 88% (active); in experiment [4] (at 50.0 µM), 61.4%. For the same compound, the growth inhibition in experiment [5] (setting [7]) was 1%; in experiment [5] (setting [8]), 95% (active); in experiment [5] (at 50.0 µM) it was 25%; in experiment [6] (setting [7]), -14%; in experiment [6] (setting [8]) it was 59%; in experiment [6] (at 50.0 µM), 47%.
Turning to `CC(CN(C)C)C(=O)c1cn(C)c2ccccc12` (stereo not given), the growth inhibition in experiment [1] (setting [7]) is 1%; in experiment [1] (setting [8]) it was 3%; in experiment [1] (at 50.0 µM), 9%; in experiment [2] (setting [7]), 5%; in experiment [2] (setting [8]), 2%; in experiment [2] (at 50.0 µM), 16.8%. The growth inhibition in experiment [3] (setting [7]) was -2%; in experiment [3] (setting [8]), 3%; in experiment [3] (at 50.0 µM), 30.3%; in experiment [4] (setting [7]), 3%; in experiment [4] (setting [8]), 4%; in experiment [4] (at 50.0 µM), 12.6%. In addition, the growth inhibition in experiment [5] (setting [7]) is -2%; in experiment [5] (setting [8]), -4%; in experiment [5] (at 50.0 µM) it was -9.05%; in experiment [6] (setting [7]), -2%; in experiment [6] (setting [8]) it was 1%; in experiment [6] (at 50.0 µM), 70.2% (active).
